CtBP-E1A blk – inhibitors of CtBP/E1A interaction. hit rate 0.49% among 340,000. activity change, % (no concentration beside the values). AlphaScreen GST-E1A/His-CtBP binding, 1536-well; stronger effect = lower value
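AlphaScreen with 125 nM GST-E1A and 125 nM His-CtBP (5X stocks) in Tris pH 8.0, 300 mM NaCl, BSA, Tween 20, TCEP. Compounds preincubated 2 h at 37 deg C, then glutathione donor/nickel acceptor beads added for 1 h at 37 deg C in dark.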
MBNL1-CUG inh – MBNL1-poly(CUG) RNA binding inhibition. TR-FRET MBNL1-His/biotin-(CUG)12 binding, 665/545 ratio. hit rate 0.036% among 280,000. AID 2675. Potency, µM (highest dose often 57.5 µM), for inactives: top-dose activity change, negative = inhibition, most hits filed as inhibitors; active = well fitted inhibition curve with a large enough effect in the signal ratio, with a control signal flat, not every such curve was filed as active; inconclusive = small, poorly fitted or top-dose-only effect, or effect the other way, or a change in a side signal; inactive = no such curve, though single readings can be large or run the other way; the % refers to the signal ratio; note: potency is the fitted concentration of half-maximal effect
Target sequence (Q9NR56 whole entry, looked up): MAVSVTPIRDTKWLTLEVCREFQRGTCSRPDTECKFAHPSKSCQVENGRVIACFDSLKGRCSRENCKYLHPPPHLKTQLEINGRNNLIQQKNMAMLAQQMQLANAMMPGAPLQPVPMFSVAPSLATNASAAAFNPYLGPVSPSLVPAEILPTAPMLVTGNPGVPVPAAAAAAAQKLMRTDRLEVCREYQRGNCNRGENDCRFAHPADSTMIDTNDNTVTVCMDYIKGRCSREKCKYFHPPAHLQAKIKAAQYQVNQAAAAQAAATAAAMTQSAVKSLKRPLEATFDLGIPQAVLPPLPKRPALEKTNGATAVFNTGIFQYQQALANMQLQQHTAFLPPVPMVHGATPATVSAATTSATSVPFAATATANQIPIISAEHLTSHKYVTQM
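Compounds (final 92 nM to 58 uM) are added to His-tagged MBNL1 and biotin-(CUG)12, then terbium anti-His antibody and streptavidin-XL665 (5 nM final). After 60 min at room temperature, the 665/545 nm ratio is read.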
PKM2 activator – PKM2 (human) enzyme activation; purified PKM2, Kinase-Glo ATP luminescence, activation; response scale: 0% is enzyme alone, no compound; AID 1631; Potency, µM (series often up to 57.5 µM), inactives show top-dose activation, usual class: activators; hit rate 0.34% among 260,000; active = well fitted activation curve with a large enough effect; inconclusive = small, poorly fitted or top-dose-only effect; inactive = no such curve, though single readings can be large or run the other way; note: potency is the fitted concentration of half-maximal effect; nearly all actives have a fitted effect of over 55% in size
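hPK-M2, >95% pure; 0.1 mM ADP / 0.5 mM PEP final; imidazole pH7.2 buffer w/ 7 mM MgCl2, 50 mM KCl; 1 h RT; Kinase-Glo lum. Intermediate enzyme activity for dual inhibitor/activator qHTS.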
Six1-Eya2 blk – blocks human Six1 binding to Eya2; Q15475+O00167; AlphaScreen GST-Six1/His-Eya2 binding, biochemical; stronger effect = lower value; activity change, % (test concentration not listed); hit rate 0.56% among 360,000; AID 651725
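Compounds are tested against tagged Six1 and Eya2 proteins bridged by glutathione donor and nickel acceptor beads; after a one-hour incubation at 37 °C without light, AlphaScreen emission is recorded.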
* marks the source's active call; other numbers are inactive results; ? = inconclusive; · = not tested or not shown; [ ] = dose if it differs, or a comment. This is a sample that favours compounds with a hit; in the whole collection about 0.93% have one here. Cut-off read from the data, not from the text of the source, unless noted: active = activity change below about -65%; inconclusive = mostly about -30% to -63%; inactive = weaker than that. % is set by controls: 0 for no effect and ±100 for the full control effect.

SMILES | CtBP-E1A blk | MBNL1-CUG inh | PKM2 activator | Six1-Eya2 blk
Cc1cccc(C)c1N1C(=O)c2ccccc2NC(=O)C1C(=O)NCCOc1ccccc1 (configuration not stated) | 2 | · | · | 0
Cc1nnc(-c2ccccc2)c(=O)n1/N=C/c1c(O)ccc2ccccc12 | -1 | 3% | 6% | -94*
NC(=O)c1ccccc1NC(=O)c1cccc(C(=O)Nc2ccccc2C(N)=O)n1 | -76* | · | · | -83*
CCCCc1nc2c(c3c1C[C@H](C)OC3)CN(C(=O)Cc1cccs1)CC2 | · | · | -8%[11.5 µM] | ·
Cc1cc2c(cc1S(=O)(=O)N(C)Cc1ccccc1)n(C)c(=O)c(=O)n2C | -1 | 1% | 10% | -6
COc1ccc(S(=O)(=O)Nc2ccc(S(=O)(=O)Nc3nccs3)cc2)cc1 | 0 | -6% | 13µM* | 14
CCN(CC)C(=O)C1=C(C)N(Cc2ccc(C(C)(C)C)cc2)C(=O)C(CC(=O)NCc2cccs2)C1 (configuration not stated) | -2 | · | · | -1
CCN(CC)c1ccc(NC(=O)c2cc(Cl)ccc2OC)cc1 | ? | 15% | -2% | -66*
CCn1c(SCC(=O)N/N=C/C=C\c2ccco2)nc2ccccc21 | -13 | 15% | ? | -15
NC(=O)c1ccccc1NC(=O)c1ccc2ccccc2c1 | -2 | 40% | -2%[11.5 µM] | 16
CC(=O)Nc1ccc2c(c1)C(N1CC3CCC(CC3)C1)c1ccccc1-2 (configuration not stated) | 0 | · | · | -4
COc1ccc2c(CC(=O)N3CCN(S(=O)(=O)c4cccs4)CC3)coc2c1 | -6 | -9% | 22µM* | 3
COC(=O)[C@]12CCCCC=C1N(CCC1=CCCCC1)C(=O)[C@H](CC(=O)N1CCCC1)C2 | 3 | · | · | -6
COc1ccc(/C=N/Nc2nn3cnnc3c3ccccc23)cc1 | -74* | ? | 11% | ?
COc1ccc(-c2ccc(C3C(C#N)=C(N)Oc4n[nH]c(C)c43)o2)cc1 (configuration not stated) | -67* | ? | 4% | ?
CC(Sc1nc2ncc(Cl)cc2[nH]1)C(=O)Nc1ccccc1[N+](=O)[O-] (configuration not stated) | -2 | · | · | 3
Cc1cc(=O)oc2c3c(cc(OCC(=O)N4CCC[C@H]4C(=O)O)c12)OC(C)(C)CC3 | ? | 12% | 2% | -71*
Cc1ccc(S(=O)(=O)CCc2nnc(NC(=O)c3cnccn3)s2)cc1 | 5 | -8% | 0% | -5
Cc1ccn(CCC(=O)N2CCCC(N3CCN(c4ccccc4C)CC3)C2)n1 (configuration not stated) | 29 | · | · | 23
COc1ccc(CNC(=O)C2Cc3c(-c4ccccc4Oc4ccccc4)ccnc3O2)cc1OC (configuration not stated) | -8 | · | · | -14
CCc1ccc2nc(Nc3nc(COC)cc(=O)[nH]3)nc(C)c2c1 | -6 | -12% | -2% | -3
CC(=O)c1c(C)nc(C)nc1NC(=O)Cc1ccccc1 | -3 | ? | -15% | 7
C/C(N)=C(/C#N)C(=O)CSc1ccc2c(c1)OCCO2 | 4 | 12% | 14µM* | 9
COc1ccc(OC)c(Nc2nc(-c3c(C)nc4ncccn34)cs2)c1 | -82* | 14% | · | ?
C=CCNc1nc(=S)[nH]c2cc(OC)c(OC)cc12 | -74* | -4% | -1% | -83*
SMILES | CtBP-E1A blk | MBNL1-CUG inh | PKM2 activator | Six1-Eya2 blk
COc1cc(C(=O)Oc2ccc(Br)cc2C(=S)N2CCOCC2)cc(OC)c1OC | -71* | -1% | · | -83*
CCc1nc2c(OCC(=O)c3ccc(F)cc3)cccn2c1N(C)C(=O)C(C)C | 0 | · | · | -5
COc1ccc(CNCCC(c2ccc(OC)cc2)c2ccccc2OC)cc1 (configuration not stated) | -1 | -12% | · | -2
Cc1nc2cccc(C(=O)Oc3ccc([N+](=O)[O-])cc3)c2o1 | -15 | 4% | -4% | -82*
COC(=O)CCC(=O)OC1(C)C(=O)C=C2C=C(C3CC3)N(c3ccc(OC)cc3)C=C2C1=O (configuration not stated) | · | · | -1%[11.5 µM] | ·
O=C(O)c1cccc(Nc2nc(-c3cccnc3)nc3ccccc23)c1 | ? | 24% | -4% | -80*
CCc1cc(C(=O)Nc2nc(-c3ccccn3)cs2)sc1C | -67* | · | · | ?
Cc1csc(NC(=O)c2ccc(Cl)cc2[N+](=O)[O-])n1 | -1 | ? | 0% | -2
Nc1ccccc1N=Nc1ccccc1N | -79* | ? | -8% | ?

Bioassay records deposited in PubChem by National Center for Advancing Translational Sciences (NCATS).
